Here are results for 24 compounds from PubChem BioAssay (EPA / NIEHS).

Active and inactive are the calls of the source. Rule for the calls: active = hit-call score of the fitted dose curve at least 0.9, where 1 is the maximum; inactive = score below 0.9.

The nature of assay [1]: ATG_E_Box_CIS: Attagene CIS-FACTORIAL HepG2 Assay for human Enhancer Box (E-box) (AID 2282936). Particulars: HepG2 E-box cis-reporter transcription, actives raise or lower the signal. The essentials: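 Fluorescent reporter fragments separated by capillary electrophoresis gave the signal; mRNA came from HepG2 cells transfected with cis-element reporters and treated 24 h. Curves fitted bidirectionally relative to DMSO controls.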

A short description of assay [2]: ATG_M_61_CIS: Attagene CIS-FACTORIAL HepG2 Assay for M61 Transcription Factor (Internal Marker) (AID 2282937). Particulars: HepG2 Attagene CIS-FACTORIAL M61 internal marker reporter; actives raise or lower the signal. The essentials: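 Multiplexed reporter mRNA assay, HepG2 human hepatoma cells, 24 h treatment. Signal: FAM-labelled, HpaI-digested RT-PCR fragments by CE. Fit: bidirectional, baseline DMSO.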

Assay [3] can be described thus: ATG_EGR_CIS: Attagene CIS-FACTORIAL HepG2 Assay for human Early Growth Response 1 (EGR1) (AID 2282938). Conditions: HepG2 Attagene CIS-FACTORIAL EGR reporter mRNA; actives raise or lower the signal. Put shortly:
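Multiplexed cis-reporter system in human hepatoma HepG2 cells, transiently transfected. Cells are dosed for 24 h; reporter transcripts are amplified, fluorescently tagged and sized by capillary electrophoresis, with DMSO as negative control.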

Assay [4] can be described thus: ATG_M_19_CIS: Attagene CIS-FACTORIAL HepG2 Assay for M19 Transcription Factor (Internal Marker) (AID 2282939). Particulars: HepG2 Attagene CIS-FACTORIAL M19 internal marker reporter; actives raise or lower the signal. The essentials: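 Readout: fluorescent reporter-transcript fragments by capillary electrophoresis after RT-PCR. Human HepG2 liver cells carried transfected MRTU constructs reporting endogenous transcription-factor activity; exposure 24 h. Gain or loss of signal fitted relative to DMSO.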

The nature of assay [5]: ATG_ERE_CIS: Attagene CIS-FACTORIAL HepG2 Assay for Estrogen Response Element (ERE) (AID 2282940). Particulars: HepG2 ERE cis-reporter, Attagene RNA transcript; actives raise or lower the signal. Put shortly: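 Readout: reporter mRNA induction by RT-PCR, FAM-labelled primer extension, HpaI digestion and capillary electrophoresis, 24 h after dosing transfected HepG2 cells. Endogenous transcription factors act on cis-element-regulated reporters. Gain or loss fitted against DMSO.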

The nature of assay [6]: ATG_Ets_CIS: Attagene CIS-FACTORIAL HepG2 Assay for human Erythroblast Transformation Specific (ETS) (AID 2282941). Particulars: HepG2 ETS cis-reporter transcription, actives raise or lower the signal. The essentials:
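Multiplexed reporter transcript profiling: HepG2, 24 h treatment, total RNA to cDNA, PCR, 6-FAM labelling, HpaI cut, capillary electrophoresis. Gain- or loss-of-signal fitted against DMSO.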

Assay [7] has as its target Hepatocyte nuclear factor 3-beta (Homo sapiens) (UniProt Q9Y261). Description: ATG_FoxA2_CIS: Attagene CIS-FACTORIAL HepG2 Assay for human Forkhead box A2 (FOXA2) (AID 2282942). Particulars: HepG2 cis-reporter transcription factor activity, 24 h; actives raise or lower the signal. Put shortly:
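Multiplexed cis-element reporter assay in transiently transfected HepG2. Twenty-four hours post-dosing, RNA was reverse-transcribed, amplified, FAM-labelled, HpaI-digested and separated by CE. Activity gain or loss relative to DMSO.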

Assay [8] is described as follows: ATG_FoxO_CIS: Attagene CIS-FACTORIAL HepG2 Assay for human Forkhead box O (FoxO) (AID 2282943). Particulars: HepG2 Attagene cis-reporter, FoxO element, mRNA; actives raise or lower the signal. The essentials: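 HepG2, transient MRTU transfection (cis element, endogenous TFs). Dose 24 h. TriZol RNA → oligo(dT) RT → PCR → 6-FAM primer extension → HpaI cut → CE. Gain/loss vs DMSO.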

Assay [9] can be described thus: ATG_GATA_CIS: Attagene CIS-FACTORIAL HepG2 Assay for human GATA Binding Protein (AID 2282944). Particulars: HepG2 GATA cis-element reporter, Attagene multiplex mRNA; actives raise or lower the signal. The essentials: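 Read-out: fluorescent reporter mRNA fragments resolved by capillary electrophoresis after RT-PCR. Human liver HepG2 cells carried transiently transfected cis-regulated reporter constructs; chemicals incubated 24 h; gain or loss of signal fitted relative to DMSO.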

A short description of assay [10]: ATG_GLI_CIS: Attagene CIS-FACTORIAL HepG2 Assay for human Zinc Finger Protein GLI1 (AID 2282945). Particulars: HepG2, Attagene cis-factorial reporter mRNA, GLI element; actives raise or lower the signal. Put shortly: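 Bidirectional curve fits relative to DMSO, using reporter mRNA levels from RT-PCR plus capillary electrophoresis. Cells were HepG2 transiently carrying cis-regulated reporter constructs, harvested 24 h after dosing.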

Chain of Hepatocyte nuclear factor 3-beta (Homo sapiens) (Q9Y261 whole entry, looked up): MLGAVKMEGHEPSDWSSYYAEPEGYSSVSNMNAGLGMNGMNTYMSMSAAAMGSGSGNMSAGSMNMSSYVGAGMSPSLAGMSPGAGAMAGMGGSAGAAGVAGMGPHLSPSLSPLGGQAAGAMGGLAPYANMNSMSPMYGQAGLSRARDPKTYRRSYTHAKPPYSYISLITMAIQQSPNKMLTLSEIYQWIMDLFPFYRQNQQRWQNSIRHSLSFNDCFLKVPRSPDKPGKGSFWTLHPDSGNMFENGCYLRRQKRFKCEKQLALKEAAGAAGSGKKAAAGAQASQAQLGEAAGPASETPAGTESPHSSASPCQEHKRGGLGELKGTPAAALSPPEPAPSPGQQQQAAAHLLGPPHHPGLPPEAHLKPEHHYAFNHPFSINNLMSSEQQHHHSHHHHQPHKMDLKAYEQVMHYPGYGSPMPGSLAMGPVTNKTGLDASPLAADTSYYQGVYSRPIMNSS

As usually defined, the AC50 is the concentration giving half of the maximal activity seen. In the case of `O=C(CCl)CCl`, the AC50 is 30.1 µM (active) in [1], 48.8 µM (active) in assay [3], 39.1 µM (active) in assay [6] and 46.3 µM (active) in assay [8]. For the same compound, the compound was classed as inactive in assay [2], in assay [4], in [5], in assay [7], in [9] and in [10].
With `O=S(=O)(c1ccc(Cl)cc1)c1ccc(Cl)cc1`, the outcome in assay [1], in [2], in assay [3], in [4], in assay [5] and in assay [6] was inactive. Also, the compound was called inactive in [7], in assay [8], in [9] and in assay [10].
On to `CC(=O)[O][Hg][c]1ccccc1`, for which the outcome in [1], in assay [2], in assay [4], in assay [5], in [6] and in [7] was inactive. The result in assay [8], in assay [9] and in assay [10] was inactive. The AC50 in assay [3] was 4.73 µM (active).
For the compound `CCC[CH2][Sn]([Cl])([Cl])[Cl]`, the outcome in [1], in [2], in [3], in assay [4], in assay [5] and in assay [6] was inactive. The compound was called inactive in assay [7], in assay [8], in assay [9] and in assay [10].
`C=CC#N`: the outcome in assay [1], in [2], in assay [3], in assay [4], in assay [6] and in assay [7] was inactive. In addition, the result in assay [8], in [9] and in assay [10] was inactive. For the same compound, the AC50 in assay [5] is 71.5 µM (active).
As for `O=C1CCCN1`, the outcome in [1], in assay [2], in assay [3], in assay [4], in assay [5] and in [6] was inactive. The compound was classed as inactive in assay [7], in assay [8], in assay [9] and in assay [10].
For the compound `OCC(O)CCl` (stereo not given), the result in [1], in assay [2], in [3], in [4], in assay [5] and in assay [6] was inactive. The outcome in assay [7], in assay [8], in assay [9] and in assay [10] was inactive.
Take `CC(C#N)CCC#N` (stereo not given): the outcome in [1], in [2], in assay [3], in assay [4], in assay [5] and in assay [6] was inactive. Moreover, the compound was classed as inactive in [7], in assay [8], in assay [9] and in assay [10].
As for `CC(=[OH+])/C=C(/C)[O-].CC(=[OH+])/C=C(/C)[O-].CC(=[OH+])/C=C(/C)[O-].[Fe]`, the result in [1], in assay [2], in assay [3], in assay [4], in [5] and in assay [6] was inactive. Further, the compound was classed as inactive in [7], in assay [8], in assay [9] and in assay [10].
For the compound `CNC`, the result in [1], in assay [2], in [3], in [4], in assay [5] and in assay [6] was inactive. For the same compound, the result in [7], in assay [8], in assay [9] and in assay [10] was inactive.
Turning to `CCOC(=O)CP(=O)(OCC)OCC`, the result in assay [1], in [2], in assay [3], in assay [4], in [5] and in [6] was inactive. Further, the call in [7], in assay [8], in assay [9] and in [10] was inactive.
With `CCCCOCCOC(C)=O`, the result in [1], in assay [2], in assay [3], in assay [4], in [5] and in [6] was inactive. Also, the compound was classed as inactive in [7], in [8], in [9] and in assay [10].
For the compound `ClCc1ccccn1`, the outcome in assay [1], in assay [2], in assay [3], in [4], in assay [5] and in assay [6] was inactive. In addition, the compound was called inactive in assay [7], in [8], in [9] and in assay [10].
Take `COP(=S)(OC)Oc1cc(Cl)c(Cl)cc1Cl`: the result in [1], in assay [2], in [3], in assay [4], in [6] and in assay [7] was inactive. In addition, the outcome in assay [8], in assay [9] and in assay [10] was inactive. In addition, in assay [5], the AC50 is 75.6 µM (active).
`CCSC(C)CC1CC(=O)C(C(CC)=NOC/C=C/Cl)=C(O)C1` (stereo not given): the outcome in assay [1], in assay [2], in assay [3], in assay [4], in [5] and in [6] was inactive. Further, the result in [7], in assay [8], in assay [9] and in assay [10] was inactive.
Consider `CC(C)OC(=O)Nc1ccccc1`, for which the result in assay [1], in [2], in [3], in assay [4], in [5] and in assay [6] was inactive. Moreover, the outcome in assay [7], in [8], in assay [9] and in [10] was inactive.
As to `N#CCCO`, the result in assay [1], in assay [2], in [3], in assay [4], in [5] and in [6] was inactive. Besides, the call in assay [7], in [8], in assay [9] and in assay [10] was inactive.
`BrCCBr`: the outcome in assay [1], in assay [2], in [3], in assay [4], in assay [5] and in [6] was inactive. Also, the compound was classed as inactive in assay [7], in [8], in assay [9] and in [10].
Take `O=Cc1cccc(Oc2ccccc2)c1`: the result in assay [1], in [2], in assay [3], in assay [4], in assay [5] and in assay [6] was inactive. Also, the outcome in assay [7], in assay [8], in [9] and in assay [10] was inactive.
Consider `COc1cc(OC)nc(NC(=O)NS(=O)(=O)c2ncccc2C(=O)N(C)C)n1`, for which the outcome in [1], in [2], in assay [3], in [4], in assay [5] and in [6] was inactive. Moreover, the result in assay [7], in [8], in [9] and in assay [10] was inactive.
As for `CCC(C)(C)c1ccc(O)c(C(C)(C)CC)c1`, the outcome in [1], in assay [2], in assay [3], in assay [4], in [5] and in assay [6] was inactive. The compound was classed as inactive in assay [7], in assay [8], in assay [9] and in assay [10].
On to `O=CC=O`, for which the result in assay [1], in [2], in assay [3], in [4], in assay [5] and in assay [6] was inactive. Further, the call in assay [7], in [8], in assay [9] and in assay [10] was inactive.
Turning to `COc1cc2c(cc1OC)[C@@]13CCN4CC5=CCO[C@H]6CC(=O)N2[C@H]1[C@H]6[C@H]5C[C@H]43`, the outcome in assay [1], in assay [2], in [3], in [4], in assay [5] and in assay [6] was inactive. Further, the compound was called inactive in [7], in [8], in [9] and in [10].
With `CC(=O)OC(c1ccccc1)C(Cl)(Cl)Cl` (stereo not given), the result in [1], in assay [2], in [3], in assay [4], in assay [6] and in assay [7] was inactive. Also, the compound was called inactive in assay [8], in assay [9] and in [10]. In assay [5], the concentration at half-maximal activity (AC50) is 73.8 µM (active).
